In PubChem BioAssay (NCI):
Values joined by “and” are separate entries in the source; they are usually repeats but may differ in a detail not shown here. Equal values may be shown once. This is part of a sample that, as a whole, favours compounds with a hit. Of some 83,000 tested, about 20% had one in any assay.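 Activity criterion: percent growth below 10, measured after cells in 96-well plates were exposed to a single compound concentration for 48 hours.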 Unmarked numbers belong to inactive results. Active and inactive are the calls of the source.

Tests used:
Assay in all cases: NCI-60 one-dose screen, 48 h (100 = growth as untreated, 0 = no growth, -100 = all killed)
[1] = test system: HCT-15 colon; details: 10 µM unless noted
[2] = test system: HT29 colon; details: 10 µM unless noted
[3] = test system: SNB-75 CNS; details: 10 µM unless noted
[4] = test system: SNB-19 CNS; details: 10 µM unless noted
[5] = test system: U251 CNS; details: 10 µM unless noted
[6] = test system: SK-MEL-5 melanoma; details: 10 µM unless noted
[7] = test system: UACC-62 melanoma
[8] = test system: LOX IMVI melanoma; details: 10 µM unless noted
[9] = test system: SK-MEL-28 melanoma; details: 10 µM unless noted
[10] = test system: PC-3 prostate; details: 10 µM unless noted

| Structure (SMILES) | growth [1] | growth [2] | growth [3] | growth [4] | growth [5] | growth [6] | growth ([7]; 10 µM unless noted) | growth [8] | growth [9] | growth [10] | growth ([7]; 10 µM) | growth ([7]; 250 µM) |
| --- | --- | --- | --- | --- | --- | --- | --- | --- | --- | --- | --- | --- |
| COc1ccc2oc3cc(NCCN(C)C)ccc3c(=O)c2c1 | 90.6% and 67% | 69.8% and 53% | 87.2% and 81.5% | 92.7% and 76.1% | 76.7% | 93.3% and 75.5% | 100% and 101% | 83% and 58.2% | 96.1% and 91.3% |  |  |  |
| COC(=O)c1cc(C(=O)OC)cc([N+](=O)[O-])c1 | 105% | 111% |  | 118% | 94.4% | 109% | 102% | 104% | 108% | 98.7% |  |  |
| CC1CC(O)CC(C)(C)C1.CC1CC(O)CC(C)(C)C1.CC1CC(O)CC(C)(C)C1.CC1CC(O)CC(C)(C)C1.[Ti] (stereo not drawn) | 110% | 97.2% |  | 93.4% | 99.2% | 104% | 76.2% | 106% | 118% | 90.4% |  |  |
| CN(C)CC(CN(C)C)C(O)c1ccccc1 (stereo not drawn) | 99.3% | 100% |  | 109% | 99.5% | 106% | 106% | 97.8% | 105% | 101% |  |  |
| CC1OS(=O)OC1C (stereo not drawn) | 94% and 98.6% | 88.7% and 104% |  | 101% | 100% and 101% | 99.9% and 98% | 95.5% and 89.8% | 94.1% and 91.6% | 109% and 103% | 100% and 97.5% |  |  |
| CCCC(=O)OCC(COC(=O)CCC)OC(=O)CCC | 106% | 102% | 93.5% | 97.6% | 88.3% | 98.5% | 89.9% | 101% | 108% |  |  |  |
| OCCSc1ccc(Cl)cc1 | 104% and 102% | 104% and 88.1% | 96.7% and 83% | 118% and 94.6% | 102% and 96.6% | 108% and 98.3% | 110% and 98.1% | 98.4% and 101% | 121% and 93.3% |  |  |  |
| CC(O)CCNC(c1ccccc1)C(O)c1ccccc1 (stereo not drawn) | 109% | 97.3% | 96.5% | 103% | 106% | 109% | 108% | 99% | 112% |  |  |  |
| O=C(c1ccccc1)C1(Br)CCCCC1 | 99.1% | 120% | 95.2% | 92% | 95.6% | 95.7% | 90.5% | 86.7% | 101% |  |  |  |
| CC(=O)c1cccc(OC(=O)c2ccccc2)c1 | 127% | 104% |  | 97.2% | 103% | 108% | 91.1% | 87.4% | 92.1% | 90.9% |  |  |
| CC(C)(C(=O)c1cccnc1)c1cccnc1 | 104% and 105% | 104% and 119% | 107% and 103% | 111% and 115% | 103% and 116% | 98.4% and 106% | 101% and 103% | 102% and 111% | 112% and 121% |  |  |  |
| O=C(O)c1cc(=O)[nH]c(=O)[nH]1 | 102% and 97.9% | 93.3% and 110% | 102% and 86.4% | 111% and 104% | 105% and 95.8% | 82.6% | 103% and 92.5% | 98.8% and 92.3% | 114% and 93.6% |  |  |  |
| C(=N\OCCc1ccccc1)/c1ccccn1 | 95% and 104% |  | 117% and 86.2% | 108% and 103% | 103% and 92.2% | 113% and 111% | 110% and 107% | 122% and 101% | 114% and 112% | 112% and 104% |  |  |
| COc1cc(C2c3cc4c(cc3C(OC(=O)C[n+]3ccccc3)C3COC(=O)C23)OCO4)cc(OC)c1OC (stereo not drawn) | 4.19% (active) |  | 48.3% | 27.5% | 2.86% (active) | -32.5% (active) | 15.9% | 12.7% | 61.6% | 35% |  |  |
| CC(=O)c1cc2ccccc2o1 | 99.6% |  | 101% | 108% | 109% | 101% | 102% | 95.3% | 96.6% | 99.9% |  |  |
| Clc1ccc2sc(-c3ccccc3)nc2c1 | 100% |  |  | 97.6% | 105% | 91% | 86.2% | 101% | 106% | 88% |  |  |
| Nc1nc(=S)c2[nH]cnc2[nH]1 | 13% and 12.5% |  | 29.1% and 26.5% | 98.2% and 102% | 47.2% and 51% | -2% (active) and -29% (active) |  | 8.31% (active) and 5.43% (active) | 29% | 33.2% and 32.1% | -21.9% (active) | -67.7% (active) and -100% (active) |
| CCN(CC)C(CC(=O)c1ccccc1)C(=O)c1ccccc1 (stereo not drawn) | 64.6% |  | 114% | 98.4% | 93.7% | 94.5% | 99.7% | 88.6% | 118% | 101% |  |  |
| O=C(Nc1ccccc1)OCC(CN1CCCCC1)OC(=O)Nc1ccccc1 (stereo not drawn) | 84.9% and 99.5% |  | 56.4% and 80.6% | 90.9% and 92.8% | 67.7% and 91.1% | 60.5% and 93.7% | 80.7% and 101% | 76.7% and 95.2% | 91.5% and 105% | 75.5% |  |  |
| COCCCNC1=C(C#N)C(=O)NC(c2cccs2)S1 (stereo not drawn) | 98.2% |  | 83.2% | 94.4% | 100% | 95.3% | 91.7% | 105% | 113% | 100% |  |  |
| CCC/C(=N/NC(N)=O)c1ccco1 | 103% |  | 75.2% | 90.1% | 91.8% | 99.5% | 92.7% | 98.1% | 97.7% | 86.8% |  |  |
| COCCNC(C)=O | 100% |  |  | 104% | 98.1% | 96.7% | 99.9% | 105% | 112% |  |  |  |
| Cc1ccc(NC(=S)N/C=C(\c2ccccc2)S(=O)Cc2ccccc2)c(C)c1 (stereo not drawn) | 103% |  | 87.2% | 100% | 87.9% | 98.7% | 92.2% | 102% | 112% | 86% |  |  |
| CCOC(=O)NC(N)=O | 105% and 98% |  | 84.3% and 87.6% | 103% and 100% | 101% and 96.4% | 101% | 103% | 97.9% and 94.7% | 112% and 108% | 99.3% and 92.8% |  |  |
| N=C(N)N1CCc2ccccc2C1 | 109% and 103% |  | 98% and 109% | 99.9% and 103% | 89.2% and 98.4% | 102% and 111% | 99.3% and 99% | 84.3% and 113% | 109% | 89.3% and 128% |  |  |
